# Results reported in PubChem BioAssay (NCATS).
# Records with an inconclusive call do not appear. Entries that show only a call come without a potency. The source made the active and inactive calls. Calls follow the shape of the dose curve; as a rule, active = well fitted inhibition curve with a large enough effect; inconclusive = small, poorly fitted or top-dose-only effect; inactive = no such curve, though single readings can be large or run the other way.
# Molecular target: Retinaldehyde dehydrogenase 3 (Homo sapiens) (UniProt P47895)
# Experiment: qHTS for Inhibitors of the Aldehyde Dehydrogenase Family (ALDH1A3) Primary screen (AID 2061315)
# Conditions: ALDH inhibition qHTS; series mostly up to 56 µM
row,Structure (SMILES),Potency
1,NC(=O)C1CCN(c2nc(-c3ccc(Oc4ccccc4)cc3)cs2)CC1,inactive
2,CC(=O)NC(c1ccco1)c1cc(Cl)c2ccc(N(C)C)nc2c1O (stereo not given),inactive
3,COc1cc(O)c([C@H](CC(=O)N2CC(C)CC(C)C2)c2ccc3c(c2)OCO3)c(OC)c1 (stereo not given in full),inactive
4,Cc1ccc(C)c(SC2=N[S+](=O)([O-])c3cc(C(=O)Nc4ccc5ncccc5c4)ccc32)c1,inactive
5,Cc1ccsc1CN(C)c1ncnc2ccc(-c3ccc(CO)o3)cc12,inactive
6,COc1ccc(C2c3c(nc(CCc4ccccc4)[nH]c3=O)Oc3ccc4ccccc4c32)cc1OC (stereo not given),inactive
7,O=C(CN1C(=O)N/C(=C\c2cccn2-c2cccc(C(=O)O)c2)C1=O)Nc1ccc(Cl)cc1,inactive
8,CC(=O)Nc1sc2c(c1-c1nc3ccccc3s1)CCN(C(C)=O)C2,inactive
9,CC(C)(C)OC(=O)N1CCN(c2ccc(NCc3cc(-c4ccc(C#N)cc4)co3)cc2)CC1,inactive
10,Cc1ccc(NS(=O)(=O)c2cc3c(cc2C)NC(=O)CO3)cc1C,inactive
11,O=c1c2ccccc2nc2sc(NCc3ccc(Sc4ccccc4)cc3)nn12,inactive
12,O=C(Cn1nc(-c2ccncc2)ccc1=O)NCCc1ccccc1,inactive
13,N#Cc1ccc(-c2ccc(-c3nc4ccccc4c(=O)[nH]3)o2)cc1,inactive
14,Clc1nc(CN2CCOCC2)nc2sc3c(c12)CCC3,inactive
15,Oc1ccc(CNc2ccccn2)c2cccnc12,inactive
16,O=C1CCc2cc([S+](=O)([O-])Nc3ccc(N[S+](=O)([O-])c4ccc5c(c4)CCC(=O)N5)cc3)ccc2N1,inactive
17,COc1ccc(C2Cc3ccccc3C(=O)N2Cc2ccccc2)cc1COc1ccc(NC(C)=O)cc1 (stereo not given),inactive
18,Cc1cc(NS(=O)(=O)c2ccc(NS(=O)(=O)Cc3ccc(Cl)c(Cl)c3)cc2)no1,inactive
19,N#Cc1c(-c2ccccc2C(F)(F)F)nc2ccccc2c1NCc1ccc(-c2ccnc(C(F)(F)F)c2)cc1,inactive
20,CC(C)Oc1ccc(-c2csc(N3CCC(C(N)=O)CC3)n2)cc1,inactive

row,Structure (SMILES),Potency
1,C/C=C/C1=CC2=C(CO1)C(=O)C(C)(OC(=O)c1c(C)cc(O)cc1OC)C(O)C2 (stereo not given),inactive
2,Cc1ccc(C#Cc2cc(-c3nn(-c4nc(C(=O)O)cs4)c(CC4CC4)c3Cc3ccc(S(N)(=O)=O)c(F)c3)ccc2F)o1,inactive
3,Oc1ccc(CNc2ccc(F)cc2Cl)c2cccnc12,inactive
4,CNc1oc(-c2cccc3ccccc23)nc1C(=O)Nc1cccc(C#N)c1,inactive
5,CC(C)(C)c1ccc(C(=O)Nc2ccc(-c3nc4ccccc4[nH]3)cc2)cc1,inactive
6,CN(C)c1cccc(-c2ncnc(N3CCC(C(N)=O)CC3)n2)c1,inactive
7,O=C(O)c1ccc(S(=O)(=O)N[C@@H](Cc2ccc(O)cc2)C(=O)O)cc1,inactive
8,Cn1ccc2cc(-c3csc(N4CCC(C(N)=O)CC4)n3)ccc21,inactive
9,Cc1csc(CNc2ncnc3ccc(-c4ccc(CO)o4)cc23)n1,inactive
10,CCCCOc1ccc(S(=O)(=O)n2c(C)nc3ccccc32)cc1,inactive
11,COC(=O)C1C(CC(C)=O)C=CC(O)C12Oc1cc(C)cc(O)c1C2=O (stereo not given),inactive
12,Cc1ccc(NS(=O)(=O)c2ccc3c(c2)CCO3)cc1C,inactive
13,CCOc1cc2c(cc1OCC)CN(C(=O)c1cc3sccc3n1Cc1ccccc1)CC2,inactive
14,COc1ccc(Cn2c(C)nnc2-c2cnn(C)c2N)cc1OC,inactive
15,O=C(Cc1ccc(Cl)c(Cl)c1)Nc1ccc(S(=O)(=O)Nc2cncnc2)cc1,inactive
16,CCOc1ccc(CCNC(=O)CN(C)C)cc1OCC,inactive
17,O=C(O)c1ccc(O)c2ncc(-c3ccc(N4CCOCC4)cc3)cc12,inactive
18,Cc1c(P(=S)(c2ccccc2)c2ccccc2)c2ccccc2n1C/C=C/c1ccccc1,inactive
19,Cc1nc(CN(C)c2ncnc3cc(-c4ccc5c(c4)OCO5)ccc23)cs1,inactive
20,O=C1c2ccccc2C(=O)N1c1ccc2ccccc2n1,inactive
